Screening data deposited in PubChem by National Center for Advancing Translational Sciences (NCATS).
NIH3T3 tox – NIH 3T3 cell cytotoxicity; Potency, µM (doses to about 96.7 µM), inactives show at the highest dose activity change, negative = cytotoxicity, hits mostly inhibitors; 94,000 compounds, 4.3% hits; NIH 3T3 viability, CellTiter-Glo ATP luminescence, 48-72 h; further: nearly all actives have a fitted effect of over 55% in size
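Luminescent ATP readout (CellTiter-Glo, 10 min RT) after 48 or 72 hr compound exposure of NIH 3T3 cells seeded at 400 cells/well in 1536-well format; quantitative HTS.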
Luciferase inh – blocks purified firefly luciferase enzyme activity | AID 1347043 | Potency, µM (highest dose often 115 µM), actives largely listed as inhibitors | purified P. pyralis luciferase, luminescence, biochemical | 76,000 compounds, 2.5% hits; further: nearly all actives have a fitted effect of over 65% in size
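Cell-free enzyme assay, 10nM P. pyralis luciferase, luciferin and ATP each at 10uM. Inhibition profiled over a 6-point titration, read as luminescence.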
HEK293 tox – HEK 293 cell cytotoxicity | HEK 293 viability, ATP luminescence (CellTiter-Glo), 48-72 h | Potency, µM (series often up to 115 µM), without a hit: top-dose activity change, negative = cytotoxicity, most hits filed as inhibitors | 94,000 compounds, 6.6% hits; further: nearly all actives have a fitted effect of over 60% in size
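ATP-coupled CellTiter-Glo luminescence served as viability read-out, recorded 10 min after reagent addition at room temperature. HEK 293 cells, 250 cells/well, had been incubated with pintool-transferred compound for 48 or 72 hr at 37 degree Celsius.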
hNpr1 antagonist – human Npr1 receptor antagonism. HEK293 hNpr1 GloSensor cGMP, ANP-stimulated luminescence. 76,000 compounds, 1.6% hits. Potency, µM (highest dose often 46.3 µM), without a hit: at the top dose activity change, negative = inhibition, hits mostly inhibitors. P16066; calls by dose curve; further: nearly all actives have a fitted effect of over 60% in size
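Compound pre-incubated 30 min at room temperature on GloSensor-loaded HEK293 cells stably carrying hNpr1 and the pGS-40F cGMP biosensor. Stimulation uses hNppA at 0.1 nM final; luminescence is taken at baseline and 20 min post-agonist.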
The depositor's hits bear a star; i = inactive; ? = inconclusive; . = not tested or not shown; [ ] = dose if it differs, or a comment. In the library only some 11% were active in any assay of this set; here they are far more common. Unless noted, the call rests on the fitted dose curve; in most records, active means well fitted curve in the direction sought with a large enough effect; inconclusive means small, poorly fitted or top-dose-only effect, or another doubt; inactive means no such curve, though single readings can be large; an effect the other way counts as inactive or inconclusive. On the % scale 0 is the no-effect control and ±100 the full control effect; potency means the concentration at half of the fitted maximal effect.

SMILES	NIH3T3 tox	Luciferase inh	HEK293 tox	hNpr1 antagonist
COc1ccc(S(=O)(=O)NC[C@H]2C[C@@H]3CCN2C[C@@H]3CN2CCOCC2)cc1	-1%[174 µM]	i	0%[172 µM]	-2%[70.6 µM]
COc1ncc(-c2cc3c(cc2OC)C2(CCN(C(C)=O)CC2)C(=O)N3)cn1	45µM*	i	-9%[172 µM]	3%[70.6 µM]
O=C(CCc1nc2ccccc2[nH]1)N1[C@H]2CC[C@@H]1c1cnc(-c3ccc(F)cc3)nc1C2	-13%	i	-28%	-2%
COc1cc2c(cc1OCC1CC1)NC(=O)C21CCN(C(=O)c2cccc(C#N)c2)CC1	?	i	79µM*	0%[70.6 µM]
c1ccc(C2=NOC3(CCCN(CC4CCCC4)C3)C2)nc1 (centres undefined)	-11%[138 µM]	.	-22%[172 µM]	.
COc1ccccc1N1CCN(C[C@H]2CN3CC[C@H]2C[C@@H]3CNC(=O)Nc2ccsc2)CC1	?	i	-12%	2%
Cc1ncc2c(n1)C[C@@H]1CC[C@H]2N1C(=O)C1CCCCC1	i	i	i	2%
CC[C@H]1CN2CC[C@H]1C[C@@H]2CNC(=S)Nc1ccc(C)cc1Br	45µM*	i	?	-18%[70.6 µM]
COCc1cn(C[C@H]2CC3CCN2C[C@@H]3C(=O)N2CCN(c3ccccc3OC)CC2)nn1 (some centres undefined)	?	i	-21%	-1%
CCCN1CC2ON=C(C(=O)O)C2C1 (centres undefined)	-7%[174 µM]	.	i	.
CNCC(=O)N1CC(COC)C2(CCNCC2)C1 (centres undefined)	-7%	i	-2%	-2%
COc1ccc(S(=O)(=O)NC[C@H]2C[C@@H]3CCN2C[C@@H]3CN2CCC(Cc3ccccc3)CC2)cc1	13µM*	i	?	-16%
Cn1nccc1C(=O)N1[C@H]2CC[C@@H]1c1cnc(-c3ccc(F)cc3)nc1C2	?	i	?	?
COc1cc2c(cc1CCc1ccccc1)N([S+](=O)([O-])c1cn(C)cn1)CC21CCN(C(C)=O)CC1	?	i	?	1%
CC[C@H]1CN2CC[C@H]1C[C@@H]2CNC(=O)Nc1ccc(Oc2ccccc2)cc1	28µM*	i	25µM*	-8%[70.6 µM]
CSCC(=O)Nc1ccc2n(c1=O)C[C@H]1C[C@@H]2CN(C(=O)COc2ccccc2)C1	79µM*	i	-14%[172 µM]	-3%[70.6 µM]
Cc1nc(-c2cccs2)cc([C@H]2CN3CC[C@H]2C[C@@H]3CNC(=O)c2ccco2)n1	?	i	?	-11%[70.6 µM]
Cc1noc(C)c1S(=O)(=O)N1[C@H]2CC[C@@H]1c1cnc(-c3ccc(F)cc3)nc1C2	?	i	45µM*	?
COc1cc2c(cc1OC1CCCC1)NC(=O)C21CCN(Cc2nccn2C)CC1	-14%[138 µM]	i	?	6%[70.6 µM]
COc1cc2c(cc1OCc1ccccc1)NC(=O)C21CCN(Cc2ccccn2)CC1	89µM*	i	79µM*	5%[70.6 µM]
Cc1cc(CN2CCC23Cc2ccccc2NC3=O)no1 (centres undefined)	1%[138 µM]	i	-2%[172 µM]	-2%[70.6 µM]
COc1cc2c(cc1OCc1ccncc1)NC(=O)C21CCN(CC2CC2)CC1	100µM*	i	-23%[172 µM]	6%[70.6 µM]
COc1ccccc1CC(=O)N1CC2(CCN(C)CC2)c2cc(OC)c(OCc3ccccc3)cc21	32µM*	i	?	5%
O=C(c1ccco1)N1[C@H]2CC[C@@H]1c1cnc(-c3ccc(F)cc3)nc1C2	-26%	i	45µM*	?
O=S(=O)(NC[C@H]1C[C@@H]2CCN1C[C@@H]2CN1CCc2ccccc21)c1ccccc1	56µM*	i	56µM*	-14%[70.6 µM]
SMILES	NIH3T3 tox	Luciferase inh	HEK293 tox	hNpr1 antagonist
COc1cccc(CC(=O)N2CC3(CCN(C(C)=O)CC3)c3cc(OC)c(CCc4ccccc4)cc32)c1	?	i	?	1%
CSc1cccc(NC(=O)NC[C@H]2C[C@@H]3CCN2C[C@@H]3CN2CCOCC2)c1	-25%[174 µM]	i	-25%[172 µM]	4%[70.6 µM]
COc1cc2c(cc1OCC1CC1)NC(=O)C21CCN(Cc2nccs2)CC1	?	i	?	-12%[70.6 µM]
COc1cc2c(cc1OCc1ccccc1)N(C(=O)CC1CC1)CC21CCN(C)CC1	79µM*	i	112µM*	12%[70.6 µM]
O=S(=O)(NC[C@H]1C[C@@H]2CCN1C[C@@H]2CN1CCCC1)c1ccc(Cl)cc1	79µM*	i	?	-1%[70.6 µM]
O=C(O)C1CC2(CCN(C(=O)CCc3ccncc3)CC2)CN1 (centres undefined)	-12%	i	-13%	3%
O=C(c1ccccc1)N1C[C@@H]2C[C@H](C1)c1ccc(-c3ccc(Cl)cc3)c(=O)n1C2	63µM*	i	?	-15%[70.6 µM]
Cc1nc(-c2ccccc2Br)cc([C@H]2CN3CC[C@H]2C[C@@H]3CNC(=O)Nc2ccccc2)n1	?	?	79µM*	0%
CN1CCN(C[C@H]2CN3CC[C@H]2C[C@@H]3CNS(=O)(=O)c2ccccc2)CC1	-23%[174 µM]	i	-4%[172 µM]	3%[70.6 µM]
C=C[C@H]1CN2CC[C@H]1C[C@@H]2CNC(=O)c1ccc(-c2ccccc2)cc1	?	i	?	-1%[70.6 µM]
COc1ccc(NC(=O)NC[C@H]2C[C@@H]3CCN2C[C@@H]3CN2CCN(c3ccccc3OC)CC2)cc1	?	i	89µM*	-18%
O=C(CCc1nc2ccccc2s1)N1[C@H]2CC[C@@H]1c1cnc(-c3ccc(F)cc3)nc1C2	-26%	i	40µM*	0.71µM*
CC(C)(C)c1ccc(-c2cn(C[C@H]3CC4CCN3C[C@@H]4C(=O)Nc3ccccc3)nn2)cc1 (some centres undefined)	28µM*	?	28µM*	1%
CCOC(=O)[C@@H]1[C@H]2c3ccccc3N(CCOC)C(=O)[C@H]2N(C(C)=O)[C@@H]1c1ccccc1	?	.	-10%	.
COc1cc2c(cc1OCc1ccccc1)N(C(=O)[C@@H]1CCCO1)CC21CCN(C)CC1	?	i	-17%[172 µM]	5%[70.6 µM]
COc1ccc(S(=O)(=O)NC[C@H]2C[C@@H]3CCN2C[C@@H]3CN(C)c2ccccc2)cc1	35µM*	i	?	1%[70.6 µM]
Cc1nc(-c2cccs2)cc([C@H]2CN3CC[C@H]2C[C@@H]3CNC(=O)c2ccc(N(C)C)cc2)n1	22µM*	i	35µM*	1%
COc1cc2c(cc1OCc1ccccc1)N([S+](=O)([O-])c1cccc3cccnc13)CC21CCN(C)CC1	18µM*	i	25µM*	-16%
CC[C@H]1CN2CC[C@H]1C[C@@H]2CNC(=O)NC1CCCCC1	i	i	i	-1%[70.6 µM]
O=C(Cc1ccc(F)cc1)N1CCN(CCCn2nc3n(c2=O)CCCC3)CC1	-17%	.	3%	.
COc1cc2c(cc1-c1cccnc1OC)NC(=O)C21CCN(C(C)=O)CC1	?	i	-31%[172 µM]	-7%[70.6 µM]
COc1cc2c(cc1OCc1ccccc1)N(C(=O)CC(C)C)CC21CCN(C)CC1	50µM*	i	100µM*	4%[70.6 µM]
